# Assay results taken from PubChem BioAssay (Tox21).
# Calls of active or inactive are those of the source. The call rests on the fitted dose curve.
# Target: Acetylcholinesterase (Homo sapiens) (UniProt P22303)
# Test: Acetylcholinesterase (AChE) small molecule antagonists: enzyme-based qHTS assay (AID 1347397); further: nearly all actives have a fitted effect of over 55% in size
# Conditions: Potency: AChE enzyme activity inhibition; series mostly up to 115 µM; activity change, negative = inhibition: at the top concentration
# In short: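 Enzyme inhibition was scored from DTNB-detected thiocholine formed by recombinant human AChE acting on acetylthiocholine. The 30 min compound preincubation and 10 min substrate reaction were both run at room temperature, with DMSO as vehicle control.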
# On the % scale 0 is the no-effect control and ±100 the full control effect.
# Sequence of Acetylcholinesterase (Homo sapiens) (P22303 whole entry, looked up): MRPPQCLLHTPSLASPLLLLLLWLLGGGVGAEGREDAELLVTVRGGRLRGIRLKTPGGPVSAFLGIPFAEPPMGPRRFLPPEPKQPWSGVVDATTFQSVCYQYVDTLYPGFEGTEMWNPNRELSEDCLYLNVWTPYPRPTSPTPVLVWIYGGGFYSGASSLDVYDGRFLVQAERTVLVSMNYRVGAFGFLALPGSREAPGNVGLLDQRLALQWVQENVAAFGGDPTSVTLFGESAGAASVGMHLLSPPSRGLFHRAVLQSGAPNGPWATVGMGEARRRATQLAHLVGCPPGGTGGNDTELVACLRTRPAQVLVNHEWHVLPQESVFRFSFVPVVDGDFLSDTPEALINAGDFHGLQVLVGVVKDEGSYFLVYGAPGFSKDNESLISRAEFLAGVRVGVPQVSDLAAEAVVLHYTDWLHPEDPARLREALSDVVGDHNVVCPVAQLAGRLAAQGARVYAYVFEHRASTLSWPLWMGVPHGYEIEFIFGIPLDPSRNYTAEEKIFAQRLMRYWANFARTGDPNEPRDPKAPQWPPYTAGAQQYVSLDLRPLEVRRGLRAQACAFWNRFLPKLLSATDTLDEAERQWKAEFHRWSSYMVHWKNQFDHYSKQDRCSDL
SMILES,"activity change, negative = inhibition",Potency
c1ccc2c(c1)OCC(C1=NCCN1)O2 (stereo unspecified),3.11% [at 53 µM] (inactive),
CC(C)CCCCCOC(=O)c1ccccc1C(=O)OCCCCCC(C)C,-6.96% (inactive),
CC(C)CC(C)N (stereo unspecified),-0.132% (inactive),
CC(C)CBr,0.0319% (inactive),
CCOC(=O)c1ccccc1S(=O)(=O)NC(=O)Nc1nc(Cl)cc(OC)n1,-0.409% (inactive),
Cn1cc(C2=C(c3cn(C4CCN(Cc5ccccn5)CC4)c4ccccc34)C(=O)NC2=O)c2ccccc21,0.415% [at 53 µM] (inactive),
CC(C)N1C(=O)N(c2ccccc2)CSC1=NC(C)(C)C,-0.658% (inactive),
CCCCCCCCCCBr,2.45% (inactive),
Nc1ccc(Sc2ccc(N)cc2)cc1,2.99% (inactive),
N#CCCO,-0.124% (inactive),
Oc1ccc(C(c2ccc(O)cc2)(C(F)(F)F)C(F)(F)F)cc1,-9.07% (inactive),
Brc1c(Br)c(Br)c(Oc2c(Br)c(Br)c(Br)c(Br)c2Br)c(Br)c1Br,-1.63% [at 23.6 µM] (inactive),
N#CC(Cl)Cl,0.683% (inactive),
Nc1ccc(Cc2ccc(N)c(Cl)c2)cc1Cl,-3.54% (inactive),
CCC(C)c1cc([N+](=O)[O-])cc([N+](=O)[O-])c1OC(=O)C=C(C)C (stereo unspecified),1.1% (inactive),
Cc1cc(C)c(C2=C(OC(=O)CC(C)(C)C)C3(CCCC3)OC2=O)c(C)c1,1.29% (inactive),
COc1ccc(N)cc1N,,inactive
CC(=[OH+])/C=C(/C)[O-].CC(=[OH+])/C=C(\C)[O-].CC(=[OH+])/C=C(\C)[O-].[Al],-0.0117% (inactive),
O=c1c(C2CC(c3ccc(-c4ccc(Br)cc4)cc3)Cc3ccccc32)c(O)sc2ccccc12 (stereo unspecified),-19.2% [at 53 µM] (inactive),
O=C1C=CC(=O)c2ccccc21,-0.624% (inactive),
Nc1ccc([N+](=O)[O-])cc1Cl,13.4% (inactive),
